CYP2C19 inhib = blockers of cytochrome P450 2C19 activity – biochemical, luminescence, ADME assay, primary screen | CYP2C19 Supersomes, luciferin-H EGE luminescence, 30 min | inhibition, % at 5 µM | 96,000 tested, 21% active | AID 778, 2007;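 active = CYP2C19 inhibition above a set limit at 5 µM in the primary screen, cut at about 50% in these data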;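 also: plate controls were negative control wells for no effect and 2.5 mM tranylcypromine positive control for full effect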
sEH inhibitor = soluble epoxide hydrolase inhibitors, primary screen, biochemical, human sEH. Bifunctional epoxide hydrolase 2 (Homo sapiens), P34913. recombinant human sEH enzymatic activity assay. inhibition, % at 2 µM. 91,000 tested, 0.34% active. AID 707, 2007; in the data active = inhibition above about 80%
Target sequence (P34913 whole entry, looked up): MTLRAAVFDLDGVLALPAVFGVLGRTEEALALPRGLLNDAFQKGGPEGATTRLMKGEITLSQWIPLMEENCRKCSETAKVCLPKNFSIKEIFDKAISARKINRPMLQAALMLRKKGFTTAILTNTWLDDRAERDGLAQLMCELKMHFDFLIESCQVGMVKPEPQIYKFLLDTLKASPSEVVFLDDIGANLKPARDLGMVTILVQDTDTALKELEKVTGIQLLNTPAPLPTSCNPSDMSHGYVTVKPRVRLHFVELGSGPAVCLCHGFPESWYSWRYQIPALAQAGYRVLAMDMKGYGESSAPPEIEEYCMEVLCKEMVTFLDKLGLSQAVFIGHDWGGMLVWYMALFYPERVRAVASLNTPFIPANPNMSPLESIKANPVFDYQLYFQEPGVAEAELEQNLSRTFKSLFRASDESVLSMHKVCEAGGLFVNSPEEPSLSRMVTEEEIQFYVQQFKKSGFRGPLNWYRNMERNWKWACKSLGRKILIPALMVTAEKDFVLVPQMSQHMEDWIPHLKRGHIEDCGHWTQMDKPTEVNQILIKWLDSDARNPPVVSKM
CYP2C9 activ = human CYP2C9 activators, primary screen, biochemical, luminescence; Cytochrome P450 2C9 (Homo sapiens), P11712; recombinant CYP2C9, luciferin-H conversion; hits give high values; factor 1 = untreated enzyme, 0 = blocked; activation factor at 5 µM; 96,000 tested, 1.4% active; AID 1024, 2008;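 active = activation factor of 2 or more for CYP2C9 at a 5 µM dose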;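 also: 0 = sulfaphenazole-blocked wells and 1 = vehicle-only wells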
CYP2C19 activ = human CYP2C19 activators, primary screen, biochemical, luminescence. Cytochrome P450 2C19 (Homo sapiens), P33261. recombinant CYP2C19, luciferin-H EGE luminescence; hits give high values; 0 = fully inhibited enzyme, 1 = untreated enzyme. activation factor at 5 µM. 96,000 tested, under 10 active. AID 1025, 2008;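 active = activation factor of at least 2 at 5 µM in the primary screen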;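 also: 0 = wells with 2.5 mM tranylcypromine and 1 = vehicle-only wells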
CYP2C9 inhib = blockers of cytochrome P450 2C9 activity – biochemical, luminescence, ADME assay, primary screen; P11712; CYP2C9 Supersomes, luciferin-H conversion; inhibition, % at 5 µM; 96,000 tested, 20% active; AID 777, 2007;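 active = blocking of liver enzyme CYP2C9 beyond about 50% at 5 µM, limit read from the data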
sEH act = soluble epoxide hydrolase activators, primary screen, biochemical, human sEH; Bifunctional epoxide hydrolase 2 (Homo sapiens), P34913; purified human sEH enzymatic activity, activator screen; activation, % at 2 µM; 91,000 tested, 0.04% active; in the data active = activation above about 37%
* = called active by the depositor; x = not tested or not shown. This is a sample that favours compounds with a hit; in the whole collection about 27% have one here.

SMILES	CYP2C19 inhib	sEH inhibitor	CYP2C9 activ	CYP2C19 activ	CYP2C9 inhib	sEH act
Cc1ccccc1N1CCN(C(=O)c2ccc(Oc3ccc(C(F)(F)F)cn3)cc2)CC1	19	-9	0.2	0.8	76*	10
CCc1nn(-c2ccccc2)c2c1-c1cc(OC)c(OC)cc1C1(N2)C(=O)Nc2ccccc21 (centres undefined)	19	-7	0.2	0.8	82*	10
O=C(NCc1ccco1)c1cccc(NC(=O)c2ccccc2)c1	38	-2	0.1	0.6	93*	2
CCOc1cc2c3c(c1)C1(Nc4ccccc4S1)C(=O)N3C(C)(C)CC2C (centres undefined)	88*	6	0	0.1	100*	-4
CCOC(=O)c1cnn(CCOC(=O)Cc2cccs2)c1NC(=O)Cc1cccs1	88*	6	0.1	0.1	89*	-5
COc1nc(N)c(S(=O)(=O)c2ccc(C)cc2)cc1C#N	53*	4	0.5	0.5	53*	-3
CCOC(=O)C1CCCN(S(=O)(=O)Cc2ccccc2)C1 (centres undefined)	20	-9	0.9	0.8	10	9
COC(=O)Cc1[nH]nc2c1C(c1c[nH]c3ccccc13)C(C#N)=C(N)O2 (centres undefined)	52*	-1	0.7	0.5	26	0
Cc1cccc(OCCCn2ccnc2)c1	100*	22	0.3	0	68*	-20
CCCN(CCC)C(=O)CC(c1ccccc1)c1cc(Br)ccc1O (centres undefined)	43	-4	0.6	0.6	42	6
Cc1ccc(O)c(C(=O)c2cnn(C(=O)Cc3csc(C)n3)c2)c1	28	x	0.2	0.7	77*	x
CCCCCn1c(CN2CCN(C)CC2)nc2c1c(=O)n(C)c(=O)n2C	-17	0	1.1	1.2	-14	2
CCCC(=O)Nc1c(-c2cccs2)c(=O)c2ccccc2n1C	8	3	0.6	0.9	43	-3
CCCC12CN3CC(C)(CN(C1)C3c1ccc(OC)cc1)C2=O (centres undefined)	18	-1	0.9	0.8	14	1
O=S(=O)(NCc1cn2ccsc2n1)c1cccs1	25	-12	0.8	0.8	23	14
O=C(Cn1c(=O)[nH]c2ccsc2c1=O)N1CCN(c2ccc(F)cc2)CC1	x	8	x	x	x	-10
O=C(CCNc1cccc(Cl)c1)c1cccs1	36	1	0.9	0.6	13	0
CC1(C)CC2CC(C)(CN2C(=O)c2cc(-c3ccccc3O)on2)C1 (centres undefined)	54*	-3	0.3	0.5	73*	5
Cc1nn(C)cc1CNC(=O)Nc1cccc(Cl)c1	28	26	1.3	0.7	-27	-27
CN(C)c1oc(-c2ccccc2Cl)nc1P(=O)(c1ccccc1)c1ccccc1	36	-2	0.3	0.6	67*	4
COc1ccc(C(CNC(=O)COc2ccccc2C#N)N2CCOCC2)cc1 (centres undefined)	41	x	0.4	0.6	60*	x
CCN(CC)c1cc(C)c2cc(NC(=O)CNC(C)=O)ccc2n1	-2	-7	0.9	1	14	6
COc1ccc(N2CCN(C(=O)CN(c3cccc(Br)c3)S(C)(=O)=O)CC2)cc1	5	-4	1.3	0.9	-29	6
O=C(Cc1c(F)cccc1Cl)NCCCn1ccnc1	92*	11	0.2	0.1	79*	-10
COCCNC(=O)CSc1nc2ccccc2c(=O)n1-c1cccc(OC)c1	82*	-4	0.3	0.2	65*	2
SMILES	CYP2C19 inhib	sEH inhibitor	CYP2C9 activ	CYP2C19 activ	CYP2C9 inhib	sEH act
O=C(Cn1cnc2c(oc3ccccc32)c1=O)N1CCCc2ccccc21	45	0	0.5	0.6	49	1
Cc1ccc(CNC(=O)Cc2ccc(-c3ccccc3)cc2)cc1	34	-7	0.6	0.7	42	8
CCC(OC(=O)CCc1nc2ccccc2[nH]c1=O)C(=O)c1ccccc1 (centres undefined)	99*	-13	0.2	0	79*	15
Cc1ccc(C(=O)O/N=C/c2c(N3CCOCC3)n(C)c3ccccc23)cc1	68*	-16	0.2	0.3	84*	19
COc1ccc(OC)c(C(O)c2coc3ccc(O)c(CN4CCOCC4)c23)c1 (centres undefined)	58*	x	0.5	0.4	54*	x
C=CCn1c(SCC(=O)NCCOC)nc2scc(-c3ccco3)c2c1=O	78*	-6	0.2	0.2	83*	7
CC(=O)Nc1ccc(NS(=O)(=O)c2cccc3ccccc23)cc1	89*	5	0.7	0.1	29	-5
c1ccc(CSc2nnc(-c3ccccn3)n2-c2ccccc2)cc1	24	-26	0	0.8	99*	23
COc1cccc(NC(=O)COc2ccc(N3CC(C(=O)NCC(C)C)CC3=O)cc2)c1 (centres undefined)	12	2	0.6	0.9	44	1
NC(=O)CNC(=O)C1CCCc2c1[nH]c1ccc(Cl)cc21 (centres undefined)	10	11	0.5	0.9	50*	-12
O=C(c1ccc(Cn2cc(Cl)cn2)cc1)N1CCN(c2ccccc2)CC1	14	8	0.7	0.9	32	-6
COc1cc(C)c(Cl)cc1S(=O)(=O)NCC1CCCO1 (centres undefined)	94*	6	1.5	0.1	-46	-1
CCCCN(C)C(=O)c1cc2cc3ccc(OC)cc3nc2s1	56*	-7	0.5	0.4	53*	9
CCSc1nnc(-c2ccccc2NC(=O)CC)c(=O)[nH]1	-13	-16	0.8	1.1	25	17
Cc1ccc(C)c(N(CC(=O)NC2CCCCC2)C(=O)CCC(=O)Nc2ccccn2)c1	66*	-9	0.2	0.3	80*	5
COC(=O)c1c(C)oc2ccc(N(C(=O)c3ccncc3)S(=O)(=O)c3ccc(C)cc3)cc12	100*	-8	0	0	98*	10
O=C(CCn1c(=O)oc2ccccc21)Nc1nc2ccccc2s1	52*	9	0.4	0.5	59*	-11
CCn1c(SCC(=O)Nc2ccc(S(N)(=O)=O)cc2)nnc1-c1ccccc1OC	-2	0	1.1	1	-11	4
COC(=O)c1c(C)cc(OC(C)=O)c(C)c1OC(C)=O	2	-2	1.1	1	-11	2
COc1ccc(C2=NCC(CSc3nnc(-c4ccc5c(c4)OCO5)o3)S2)cc1 (centres undefined)	46	4	0.6	0.5	38	-4
O=C(c1ccco1)N(Cc1cc2ccccc2[nH]c1=O)CC1CCCO1 (centres undefined)	8	-8	1	0.9	-4	5
Cn1c(=O)c2c(nc(CN3CCC(C(N)=O)CC3)n2Cc2ccccc2Cl)n(C)c1=O	-2	x	0.9	1	6	x
Cc1ccc(-n2ncc3c(=O)n(Cc4ccccn4)cnc32)cc1C	0	-6	0.9	1	8	4
COc1cc(/C=N/NC(=O)CNC(=O)c2ccccc2)ccc1OC(=O)c1cccs1	27	19	0.6	0.7	38	-17
COc1ccc(CCNC(=O)CN(c2ccc(C)cc2)S(=O)(=O)c2c(C)noc2C)cc1OC	92*	-1	0.6	0.1	40	4

Screening data as filed in PubChem BioAssay.
